Results filed as inconclusive are left out. A call without a number means that no potency is given here. A number with no mark means an inactive call. Active and inactive are the calls of the source. Calls come from the whole dose curve.

A short description of the experiment: p53 small molecule agonists, cell-based qHTS assay with human liver microsomes (AID 1963577).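 For activation: p53 response element beta-lactamase reporter cells with liver microsomes plus NADPH.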 The gist of the method:
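Cells carrying a p53-responsive bla reporter were rested 5 h (37 C, 5% CO2) before compound transfer. Human liver microsomes plus NADPH, 0.5 mg/mL final apiece, supplied metabolism during the 16 h 37 C exposure.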
For orientation: Quantitative high-throughput screening tests each substance at several concentrations.
Potency is the fitted concentration of half-maximal effect.

Take `C=Cc1cccc(CCl)c1`: the Potency entry is “inactive”.

For the compound `CC12CC1(C)C(=O)N(c1cc(Cl)cc(Cl)c1)C2=O` (stereo not drawn), the Potency entry is “inactive”.

As for `CCCCOC(=O)c1ccccc1C(=O)O`, the Potency entry is “inactive”.

With `N#CCCCCC#N`, the Potency result was “inactive”.

As to `Nc1cccc(Cl)c1`, the Potency entry was “inactive”.

`c1ccc(N=Nc2ccccc2)cc1`: the Potency entry is “inactive”.

As to `CCCOC(=O)c1cncn1C(C)c1ccccc1` (stereo not drawn), the Potency entry was “inactive”.

As to `CN=C=O`, the Potency result was “inactive”.

In the case of `CCCC(C)(COC(N)=O)COC(N)=O`, the Potency result was “inactive”.

Regarding `C#CCO`, the Potency entry is “inactive”.

In the case of `CC1COC2(c3ccccc3Cl)c3cc(Cl)ccc3NC(=O)CN12` (stereo not drawn), the Potency entry was “inactive”.

In the case of `C1CS1`, the Potency entry is “inactive”.

In the case of `COCCC#N`, the Potency result is “inactive”.

Regarding `Nc1ccc(Br)cc1`, the Potency entry is “inactive”.

Consider `CN1CSC(=S)N(C)C1`, for which the Potency entry is “inactive”.

As for `CNC(=O)Oc1ccccc1C1OCCO1`, the Potency result is “inactive”.

On to `CCOP(OCC)OCC`, for which the Potency result was “inactive”.

`CCOC(=O)c1cncn1C(C)c1ccccc1` (stereo not drawn): the Potency result was “inactive”.

For the compound `O=S(=O)(O)C(F)(F)C(F)(F)C(F)(F)C(F)(F)C(F)(F)C(F)(F)F`, the Potency result is “inactive”.

Turning to `CCCCCCCCn1sccc1=O`, the Potency result is “inactive”.

On to `COc1cc(OC)nc(NC(=O)NS(=O)(=O)c2ncccc2C(=O)N(C)C)n1`, for which the Potency result is “inactive”.

Regarding `CC(=O)CCC(C)=O`, the Potency entry was “inactive”.

As for `CC(=O)C(C)(C)C`, the Potency result was “inactive”.

Regarding `FC(F)(F)c1ccc(Cl)cc1`, the Potency result was “inactive”.

As to `CCNc1nc(Cl)nc(NC(C)C)n1`, the Potency entry was “inactive”.

As to `CC(C)C1(C)N=C(c2ncccc2C(=O)O)NC1=O` (stereo not drawn), the Potency entry is “inactive”.

`Nc1nc(=S)[nH][nH]1`: the Potency entry was “inactive”.

Take `O=C(O)C(F)(F)C(F)(F)C(F)(F)C(F)(F)C(F)(F)C(F)(F)F`: the Potency result was “inactive”.

Consider `CC(C#N)CCC#N` (stereo not drawn), for which the Potency result is “inactive”.

As for `CCCCSP(=O)(SCCCC)SCCCC`, the Potency result was “inactive”.

As to `Cn1cc(-c2ccccc2)c(=O)c(-c2cccc(C(F)(F)F)c2)c1`, the Potency entry was “inactive”.

As for `N#CSCSC#N`, the Potency result is “inactive”.

With `N#Cc1ccccc1N`, the Potency result was “inactive”.

On to `C=CC1(C)OC(=O)N(c2cc(Cl)cc(Cl)c2)C1=O` (stereo not drawn), for which the Potency result is “inactive”.

Consider `CNC(=O)Oc1c(C(C)(C)C)cc(C)cc1C(C)(C)C`, for which the Potency entry was “inactive”.

In the case of `CO[C@@H]1[C@H](OC(=O)NC(=O)CCl)CC[C@]2(CO2)[C@H]1[C@@]1(C)O[C@@H]1CC=C(C)C`, the activation is -1.53% [at 13.5 µM].

On to `CC(C)(Cl)Cl`, for which the Potency result was “inactive”.

Take `CC[n+]1c(-c2ccccc2)c2cc(N)ccc2c2ccc(N)cc21`: the Potency entry was “inactive”.

On to `CN(C)P(=O)(N(C)C)N(C)C`, for which the Potency entry is “inactive”.

`N#CCBr`: the Potency result is “inactive”.

Turning to `O=C1C(Cl)=C(Cl)C(=O)C(Cl)=C1Cl`, the Potency result was “inactive”.

For the compound `Cc1nn(-c2cc(NS(C)(=O)=O)c(Cl)cc2Cl)c(=O)n1C(F)F`, the Potency result was “inactive”.

`O=C(O)c1cc(Cl)ccc1Cl`: the Potency result is “inactive”.

For `Oc1cc(Cl)ccc1Cl`, the Potency entry is “inactive”.

For `N#CCc1ccccc1`, the Potency entry is “inactive”.

On to `CCCCCCCCCCBr`, for which the Potency entry is “inactive”.

On to `CC(C=O)Cc1ccc2c(c1)OCO2` (stereo not drawn), for which the Potency entry is “inactive”.

`CN(C)CCO`: the Potency entry was “inactive”.

Regarding `Cc1coc2c1CCC(C)C2` (stereo not drawn), the Potency entry was “inactive”.

With `O=C(CBr)c1ccc(O)cc1`, the Potency entry was “inactive”.

On to `COP(=S)(OC)SCn1nnc2ccccc2c1=O`, for which the Potency was 12.6 µM (active).

For the compound `CC(C)(OOC(C)(C)c1ccccc1)c1ccccc1`, the Potency entry is “inactive”.

Turning to `Oc1ccccc1Cl`, the Potency result was “inactive”.

Turning to `ClC(Cl)(Cl)Br`, the Potency result was “inactive”.

Take `[O-][Cl+]O`: the Potency result is “inactive”.

For `Clc1cccc(C(Cl)(Cl)Cl)n1`, the Potency result is “inactive”.

For `C[N+](C)(C)C`, the Potency result was “inactive”.

In the case of `C=CCN(CC=C)C(=O)C(Cl)Cl`, the Potency result was “inactive”.

For the compound `COc1ccc(N)cc1`, the Potency result was “inactive”.

With `O=[N+]([O-])c1ccccc1O`, the Potency entry is “inactive”.

Turning to `CC(=[OH+])/C=C(/C)[O-].CC(=[OH+])/C=C(\C)[O-].CC(=[OH+])/C=C(\C)[O-].[Fe]`, the Potency entry is “inactive”.

Consider `CCOC(=O)N(C)N=O`, for which the Potency entry is “inactive”.

In the case of `CCNc1nc(Cl)nc(NCC)n1`, the Potency result is “inactive”.

These data come from PubChem BioAssay (Tox21).
